Measured values: PubChem BioAssay (NCATS)
Several values for one entry are separate records, joined by “and”; a condition that tells them apart may be missing. Equal values may be shown once. Records with an inconclusive call do not appear. Activity calls are given as the source filed them. The call rests on the fitted dose curve; in most records, active means well fitted inhibition curve with a large enough effect; inconclusive means small, poorly fitted or top-dose-only effect; inactive means flat fitted curve, though single readings scatter.

Columns and labels:
CRL-7250 = normal cell line; experiment: Cytotoxic Profiling of Annotated Libraries Using Quantitative High-Throughput Screening (AID 1296008); details: Five cell lines viability, CellTiter-Glo ATP luminescence, 48-72 h; max response: active compounds read low; further: potency means the concentration at half of the fitted maximal effect; on max response: on the % scale 0 is the no-effect control and ±100 the full control effect
Procedure, shortened: (§1)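 Cells exposed to compounds for 48 or 72 hr at 37 degrees Celsius. Viability read as ATP-coupled luminescence with CellTiter-Glo after 10 min at room temperature.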

HaCat [1] = experiment: as above; details: Five cell lines viability, CellTiter-Glo ATP luminescence, 48-72 h; max response: active compounds read low
Procedure, shortened: as §1

KB-3-1 = experiment: as above; details: Five cell lines viability, CellTiter-Glo ATP luminescence, 48-72 h; max response: active compounds read low
Procedure, shortened: as §1

NIH3T3 = experiment: as above; details: Five cell lines viability, CellTiter-Glo ATP luminescence, 48-72 h; max response: active compounds read low
Procedure, shortened: as §1

MCC-13 = experiment: qHTS assay to identify novel small-molecules to repurpose for Merkel cell carcinoma treatment (AID 1296009); details: MCC and control cell lines, CellTiter-Glo viability, 72 h; series mostly up to 46 µM
Procedure, shortened: (§2)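 Cells were treated for 72 hr at 37 degree celsius with compounds in 8- or 11-point dose response. Viability was read by CellTiter-Glo luminescence, normalized to no-cell (cytotoxicity) and DMSO controls.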

MCC-26 = experiment: as above; details: MCC and control cell lines, CellTiter-Glo viability, 72 h; series mostly up to 46 µM
Procedure, shortened: as §2

MKL-1 = experiment: as above; details: MCC and control cell lines, CellTiter-Glo viability, 72 h; series mostly up to 46 µM
Procedure, shortened: as §2

MKL-2 = experiment: as above; details: MCC and control cell lines, CellTiter-Glo viability, 72 h; series mostly up to 46 µM
Procedure, shortened: as §2

PC15 = experiment: qHTS profiling for inhibitors of Plasmodium falciparum proliferation (AID 504749); further: potency means the concentration at half of the fitted maximal effect; details: P. falciparum in erythrocytes, SYBR Green DNA, 72 h; series mostly up to 28.7 µM
Procedure, shortened: (§3)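 P. falciparum-infected erythrocytes (0.3% parasitemia, 2.5% hematocrit) incubated with compound 72 h at 37 C, 5% CO2. Parasite DNA detected by SYBR Green after lysis, overnight at room temperature; normalised to 0.29 uM artemisinin and DMSO.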

SC27B = experiment: as above; details: P. falciparum in erythrocytes, SYBR Green DNA, 72 h; series mostly up to 28.7 µM
Procedure, shortened: as §3

TAB109 = experiment: as above; details: P. falciparum in erythrocytes, SYBR Green DNA, 72 h; series mostly up to 28.7 µM
Procedure, shortened: as §3

TAB113 = experiment: as above; details: P. falciparum in erythrocytes, SYBR Green DNA, 72 h; series mostly up to 28.7 µM
Procedure, shortened: as §3

HACAT [2] = experiment: qHTS assay to identify novel small-molecules to repurpose for Merkel cell carcinoma treatment (AID 1296009); details: MCC and control cell lines, CellTiter-Glo viability, 72 h; at 44.8 µM (top of the series) unless noted
Procedure, shortened: as §2

PC26 = experiment: qHTS profiling for inhibitors of Plasmodium falciparum proliferation (AID 504749); further: potency means the concentration at half of the fitted maximal effect; details: P. falciparum in erythrocytes, SYBR Green DNA, 72 h; series mostly up to 28.7 µM
Procedure, shortened: as §3

PC49 = experiment: as above; details: P. falciparum in erythrocytes, SYBR Green DNA, 72 h; series mostly up to 28.7 µM
Procedure, shortened: as §3

TAB165 = experiment: as above; details: P. falciparum in erythrocytes, SYBR Green DNA, 72 h; series mostly up to 28.7 µM
Procedure, shortened: as §3

HEK293T = experiment: qHTS assay to identify novel small-molecules to repurpose for Merkel cell carcinoma treatment (AID 1296009); details: MCC and control cell lines, CellTiter-Glo viability, 72 h; at 44.8 µM (top of the series) unless noted
Procedure, shortened: as §2

W2 = experiment: qHTS profiling for inhibitors of Plasmodium falciparum proliferation (AID 504749); further: potency means the concentration at half of the fitted maximal effect; details: P. falciparum in erythrocytes, SYBR Green DNA, 72 h; series mostly up to 28.7 µM
Procedure, shortened: as §3

HEK293 = experiment: Cytotoxic Profiling of Annotated Libraries Using Quantitative High-Throughput Screening (AID 1296008); details: Five cell lines viability, CellTiter-Glo ATP luminescence, 48-72 h; max response: active compounds read low; further: potency means the concentration at half of the fitted maximal effect; on max response: on the % scale 0 is the no-effect control and ±100 the full control effect
Procedure, shortened: as §1
Further: nearly all actives have a fitted effect of over 60% in size.

C#C[C@]1(O)CC[C@H]2[C@@H]3CCC4=CC(=O)CC[C@]4(C)[C@H]3CC[C@@]21C
inactive: max response (CRL-7250) -4.49% | max response (HaCat [1]) 2.04% | max response (KB-3-1) -5.39% and -1.95% | max response (NIH3T3) 4.32% | outcome (MCC-13) | Potency (MCC-26) | Potency (MKL-1) | Potency (MKL-2)

C[C@]12Cc3cn[nH]c3C[C@@H]1CC[C@@H]1[C@@H]2CC[C@@]2(C)[C@H]1CC[C@]2(C)O
inactive: max response (CRL-7250) 0.607% | max response (HaCat [1]) 2.06% | max response (NIH3T3) 3.99% | outcome (MCC-13) | Potency (MCC-26) | Potency (MKL-1) | Potency (MKL-2)

O=C(N/N=C/c1ccc([N+](=O)[O-])o1)c1cc([N+](=O)[O-])cc([N+](=O)[O-])c1O
inactive: Potency (PC15) | max response (CRL-7250) -3.2% | outcome (HaCat [1]) | max response (KB-3-1) 15.7% | max response (NIH3T3) 1.92% | outcome (HACAT [2]) | outcome (MCC-13) | Potency (MCC-26) | Potency (MKL-1)
active: Potency (SC27B) 141 nM | Potency (TAB109) 14.1 nM | Potency (TAB113) 282 nM

O=C(CCCN1CCC2(CC1)C(=O)NCN2c1ccccc1)c1ccc(F)cc1
inactive: max response (CRL-7250) -1.53% | outcome (HaCat [1]) | max response (KB-3-1) -7.2% | outcome (NIH3T3) | outcome (HACAT [2]) | outcome (MCC-13) | Potency (MKL-1) | Potency (MKL-2)

CN1CC[C@]23c4c5ccc(O)c4O[C@H]2[C@@H](O)C=C[C@H]3[C@H]1C5
inactive: max response (CRL-7250) -11.3% | outcome (HaCat [1]) | max response (KB-3-1) -4.72% | max response (NIH3T3) -4.09% | outcome (HACAT [2]) inactive [at 92 µM] | outcome (MCC-13) | Potency (MCC-26)

CCCN(CCC)C(=O)Cc1c(-c2ccc(Cl)cc2)nc2ccc(Cl)cn12
inactive: max response (CRL-7250) 0.585% | max response (HaCat [1]) -9.95% | max response (KB-3-1) -8.04% | max response (NIH3T3) 0.9% | outcome (MCC-13) | Potency (MKL-1) | Potency (MKL-2)

CNCC(=O)c1ccc(O)c(O)c1
inactive: max response (CRL-7250) 0.325% | outcome (HaCat [1]) | max response (KB-3-1) -7.67% | max response (NIH3T3) -2.19% | outcome (HACAT [2]) | outcome (MCC-13) | Potency (MKL-1) | Potency (MKL-2)

Nc1ccc([As](=O)(O)O)cc1
inactive: Potency (PC15) | Potency (PC26) | Potency (PC49) | Potency (SC27B) | Potency (TAB109) | Potency (TAB113) | Potency (TAB165) | max response (CRL-7250) 1.05% | max response (HaCat [1]) -3.33% | max response (KB-3-1) -4.72% | outcome (NIH3T3) | outcome (MCC-13) | Potency (MCC-26) | Potency (MKL-1) | Potency (MKL-2)

CC(=O)NC1CCSC1=O (configuration not stated)
inactive: max response (CRL-7250) -4.93% | max response (HaCat [1]) -1.96% | max response (KB-3-1) -11.7% and -14.3% | max response (NIH3T3) 2.68% | outcome (HEK293T) | outcome (MCC-13) | Potency (MCC-26) | Potency (MKL-1)

CC(Cc1ccccc1)NCCn1cnc2c1c(=O)n(C)c(=O)n2C (configuration not stated)
inactive: max response (CRL-7250) 2.38% | outcome (HaCat [1]) | max response (KB-3-1) 0.853% | max response (NIH3T3) -0.181% | outcome (HACAT [2]) inactive [at 92 µM] | outcome (MCC-13) | Potency (MCC-26) | Potency (MKL-1) | Potency (MKL-2)

Nc1ccccc1C(=O)O
inactive: Potency (PC15) | Potency (PC26) | Potency (PC49) | Potency (SC27B) | Potency (TAB109) | Potency (TAB113) | Potency (TAB165) | Potency (W2) | max response (CRL-7250) -2.31% | outcome (HaCat [1]) | max response (KB-3-1) -19.2% | max response (NIH3T3) 3.28% | outcome (HACAT [2]) | outcome (MCC-13) | Potency (MKL-1) | Potency (MKL-2)

COP(=S)(OC)Oc1ccc(S(=O)(=O)N(C)C)cc1
inactive: Potency (PC15) | Potency (PC26) | Potency (PC49) | Potency (SC27B) | Potency (TAB109) | Potency (TAB113) | Potency (TAB165) | Potency (W2) | max response (CRL-7250) 4.64% | max response (HaCat [1]) -5.18% | max response (KB-3-1) -10.7% | max response (NIH3T3) -0.737% | outcome (MCC-13) | Potency (MCC-26) | Potency (MKL-1) | Potency (MKL-2)

C[C@H]1[C@@H]2Cc3ccc(O)cc3[C@@]1(C)CCN2C
inactive: max response (CRL-7250) -7.45% | max response (KB-3-1) -22% | outcome (NIH3T3) | outcome (MCC-13) | Potency (MCC-26) | Potency (MKL-1) | Potency (MKL-2)

C[C@]12CCC(=O)C=C1CC[C@@H]1[C@H]3CC[C@](C)(O)[C@@]3(C)CC[C@@H]12
inactive: outcome (MCC-13) | Potency (MCC-26)
active: Potency (HEK293) 30900 nM

CN1C(=O)COc2c(C(=O)NC3CN4CCC3CC4)cc(Cl)cc21 (configuration not stated)
inactive: Potency (PC15) | Potency (PC26) | Potency (PC49) | Potency (SC27B) | Potency (TAB109) | Potency (TAB113) | Potency (TAB165) | Potency (W2) | max response (CRL-7250) -5.92% | max response (HaCat [1]) -0.711% and 2.67% | max response (KB-3-1) 2.45% | max response (NIH3T3) -0.6% and 1.75% | outcome (MCC-13) | Potency (MCC-26) | Potency (MKL-1) | Potency (MKL-2)
